Reference: PubChem BioAssay (NCATS)
Records with an inconclusive call do not appear. Values without a mark were called inactive. The call rests on the fitted dose curve.

biological target: Atrial natriuretic peptide receptor 1 (Homo sapiens) (UniProt P16066); test: Natriuretic polypeptide receptor (hNpr1) antagonism - Pilot screen (AID 1347049); details: hNpr1 cells, antagonist mode cGMP read-out; series mostly up to 57.5 µM; activity change, negative = inhibition: at the top concentration
Experimental: In order to identify small molecular compounds that inhibit the hNpr1 receptor we developed a high-throughput assay to measure inhibition of the guanylate cyclase activity of the receptor. cGMP production was measured using a circular permutated Firefly luciferase (FLuc) enzyme functionally linked to the cGMP binding domain of human phosphodiesterase 5 (GloSensor technology pGS-40F, (Fan, F. et al. 2008). The cGMP-sensor was expressed in human embryonic kidney 293 (HEK-293) cells and FLuc activity was measured after stimulation with hNrp agonist peptide. hNrp agonists activates the receptor's associated guanylyl cyclase (GC) domain producing cGMP which then binds to the GloSensor resulting in FLuc activation, the enzymatic activity of which can be measured as bioluminescence with addition of luciferin substrate.
F. Fan, B. F. Binkowski, B. L. Butler, P. F. Stecha, M. K. Lewis, K. V. Wood, Novel genetically encoded biosensors using firefly luciferase. ACS Chem Biol 3, 346-351 (2008).
This assay was initially piloted by testing with a small diversity library of compounds with known pharmacological activity.
PROTOCOL TABLES (as described by Inglese J, Shamu CE and Guy RK. 2007)
SEQUENCE No. (e.g., 1, 2, 3, etc.); […] (e.g., Cells, Incubation, Reagent, etc.); VALUE and DESCRIPTION.
1. Cells. Seed 1500 HEK293 cGMP-sensor cells expressing hNpr1 per well in 4uL into Greiner 1536-well white/solid bottom high base, tissue culture-treated plates.
2. Incubation. Incubate plated cells at 37C in 5% CO2, 95% RH overnight.
3. Reagent. Add 1uL per well GloSensor reagent from Promega (2% final concentration) or CO2 independent media vehicle control to respective columns of Greiner 1536-well plates.
4. Incubation. Incubate plated cells at room temperature for 2 h, protect from light.
5. Compounds. Library compounds and A-71915 control added at 23 nL per well, transferred by Pin Tool.
6. Incubation. Incubate plated cells for 30 min. at room temperature, protect from light.
7. Detector. GloSensor baseline pre-read luminescence measured using CCD-based camera (Viewlux).
8. Compound. Add 1uL of hNppA peptide to 0.1 nM final concentration to stimulate hNpr1 or CO2 independent media as vehicle control.
9. Incubation. Incubate treated cells at room temperature for 20 min., protect from light.
10. Detector. GloSensor post-hNppA luminescence measured using CCD-based camera (Viewlux).
NOTES (numbers refer to Sequence numbers above)
1. HEK293 cells expressing hNpr1 and GIP/pGS-40F grown to 85-95% confluence (48-72 h) in T175 culture flasks (CO2 independent media supplemented with 10% FBS, 1% Pen/Strep antibiotics and 1 ug/mL puromycin). Trypsinize and harvest cells from T175 culture flasks and filter through 40 um cell strainer. Cells counted with Invitrogen Countess (30,000,000 - 50,000,000 cells/flask). Cells diluted to a final concentration of 375 cells/uL in CO2 independent media and a Millipore multidrop used to dispense 1500 cells per well (4uL/well) into 9 x 1536-well Greiner White/Solid bottom, high base tissue-culture treated (TC) plates and one Aurora 1536-well Black/Clear bottom, low base, TC plate (for visual inspection of cell health throughout the duration of the assay).
2. Cells incubated overnight at ambient temperature, 24 h. at 37C in 95% RH incubator protected from light, covered with metal lid with gas-exchange holes.
3. Prepare GloSensor Reagent (Promega): Reconstitute GloSensor luciferase substrate by adding 8.2mL Hepes buffer to 250mg substrate, mix well, protect from light and stored at -80C. Prepare a fresh 12% GloSensor solution in CO2 independent supplemented plating media (see above). Mix well and store at ambient temperature, protected from light. 1uL 12% GloSensor Luciferase Reagent added (2% final concentration) to respective columns of 9 x 1536-well Greiner plate with BioRaptr, 1uL CO2 independent plating media added to respective columns as vehicle control with BioRaptr.
4. […]
On the % scale 0 is the no-effect control and ±100 the full control effect.

Sequence of Atrial natriuretic peptide receptor 1 (Homo sapiens) (P16066 whole entry, looked up, the tested form may be a part): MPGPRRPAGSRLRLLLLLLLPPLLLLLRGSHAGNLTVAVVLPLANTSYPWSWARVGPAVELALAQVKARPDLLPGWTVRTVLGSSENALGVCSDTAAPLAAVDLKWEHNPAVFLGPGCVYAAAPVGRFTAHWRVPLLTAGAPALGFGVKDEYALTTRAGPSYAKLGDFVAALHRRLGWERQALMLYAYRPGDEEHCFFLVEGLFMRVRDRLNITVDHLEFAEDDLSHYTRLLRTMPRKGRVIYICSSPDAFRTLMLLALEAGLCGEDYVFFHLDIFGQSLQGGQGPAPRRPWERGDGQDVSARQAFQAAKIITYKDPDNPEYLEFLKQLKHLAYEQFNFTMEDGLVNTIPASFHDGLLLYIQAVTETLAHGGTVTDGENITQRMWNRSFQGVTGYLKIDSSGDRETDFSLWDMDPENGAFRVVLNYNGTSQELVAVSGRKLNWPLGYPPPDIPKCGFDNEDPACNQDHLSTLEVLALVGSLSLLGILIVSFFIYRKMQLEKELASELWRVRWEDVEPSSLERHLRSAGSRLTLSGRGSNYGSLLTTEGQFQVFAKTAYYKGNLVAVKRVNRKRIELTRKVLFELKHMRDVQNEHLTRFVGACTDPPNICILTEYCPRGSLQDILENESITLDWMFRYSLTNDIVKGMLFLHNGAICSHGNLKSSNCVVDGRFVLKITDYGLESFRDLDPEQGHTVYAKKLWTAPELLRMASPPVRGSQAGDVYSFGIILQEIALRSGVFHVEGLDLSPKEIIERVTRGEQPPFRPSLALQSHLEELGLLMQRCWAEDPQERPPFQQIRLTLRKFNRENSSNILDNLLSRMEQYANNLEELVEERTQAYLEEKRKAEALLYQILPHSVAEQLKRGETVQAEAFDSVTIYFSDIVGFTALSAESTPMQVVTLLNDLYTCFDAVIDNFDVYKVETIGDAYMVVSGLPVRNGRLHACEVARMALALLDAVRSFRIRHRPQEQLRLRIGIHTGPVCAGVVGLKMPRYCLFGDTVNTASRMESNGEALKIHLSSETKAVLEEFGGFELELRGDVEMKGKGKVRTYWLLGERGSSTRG

Row | Compound | activity change, negative = inhibition [%]
1 | N[C@@H](Cc1cnc[nH]1)C(=O)O | 3.61
2 | CC(C)C[C@H]1C(=O)N2CCC[C@H]2[C@]2(O)O[C@](NC(=O)[C@@H]3C=C4c5cccc6[nH]c(Br)c(c56)C[C@H]4N(C)C3)(C(C)C)C(=O)N12 | 2.66
3 | COc1cc(NS(C)(=O)=O)ccc1Nc1c2ccccc2nc2ccccc12 | -1.63
4 | CC(C)COC(=O)OCN1C(=O)CN(CCN2CC(=O)N(COC(=O)OCC(C)C)C(=O)C2)CC1=O | 6.59
5 | C[C@@H]1C(=O)NC2=Nc3cccc(Cl)c3CN21 | 2.17
6 | CC(=O)O[C@H]1C[C@@H]2CC[C@@H]3[C@H](CC[C@@]4(C)[C@H]3C[C@H]([N+]3(C)CCCCC3)[C@@H]4OC(C)=O)[C@@]2(C)C[C@@H]1[N+]1(C)CCCCC1 | 5.22
7 | Nc1cc(Cl)c(NC2=NCCN2)c(Cl)c1 | 9.36
8 | COC(=O)[C@H]1[C@H]2C[C@H]3c4[nH]c5ccccc5c4CCN3C[C@H]2CC[C@@H]1O | 0.0275
9 | CC1(C)CCC(NC(=O)[C@@H](N)CCC(=O)O)CC1 | 9.87
10 | CN1C2CCC1CC(OC(=O)c1c[nH]c3ccccc13)C2 (stereo not drawn) | 0.604
11 | CC[C@H](C)C(=O)O[C@H]1CCC=C2C=C[C@H](C)[C@H](CC[C@@H]3C[C@@H](O)CC(=O)O3)[C@H]21 | 1.77
12 | COc1cc2c(cc1O)CC[C@@H]1[C@@H]2CC[C@]2(C)[C@@H](O)CC[C@@H]12 | -0.338
13 | O=C1CCC(c2ccc(-n3ccnc3)cc2)=NN1 | 4.1
14 | CCC(NC(C)C)C(O)c1ccc(O)c(O)c1 (stereo not drawn) | 12.1
15 | CNCCC=C1c2ccccc2CCc2ccccc21 | -1.12
16 | N[C@H](CO)C(=O)O | 7.65
17 | C1CCc2nnnn2CC1 | 4.83
18 | C[C@]12CC[C@@H]3c4ccc(O)cc4CC[C@H]3[C@@H]1CC[C@@H]2O | -7.6
19 | Oc1ccc(O)cc1 | -1.03
20 | CCCn1c(=O)[nH]c(=O)c2[nH]cnc21 | 3.01
21 | CCCC1O[C@@H]2C[C@H]3[C@@H]4CCC5=CC(=O)C=C[C@]5(C)[C@H]4[C@@H](O)C[C@]3(C)[C@]2(C(=O)CO)O1 (stereo partly drawn) | -3.47
22 | CC(CCc1ccccc1)NCC(O)c1ccc(O)c(C(N)=O)c1 (stereo not drawn) | -6.86
23 | O=C(O)c1cc2cc(Cc3cccnc3)ccc2o1 | 9.12
